Measured values published in PubChem BioAssay (EPA / NIEHS).
Inconclusive results are not listed. The source made the active and inactive calls. How the source made its calls, unless noted: active means hit-call score of the fitted dose curve at least 0.9, where 1 is the maximum; inconclusive means response in the unintended direction; inactive means score below 0.9.

What was measured:
[1] = biological target: Cellular tumor antigen p53 (Homo sapiens) (UniProt P04637); assay: TOX21_p53_BLA_p2_ratio: Tox21 HCT-116 p53 Agonism Beta-lactamase Assay, Ratio, Phase 2 (AID 2283592)
Summary of the method: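 In this cell-based reporter format, HCT116 cells were dosed with chemicals delivered from DMSO by 217-fold dilution and incubated 16 h at 37C. Emission at 460 and 530 nm after 2 h CCF4-AM loading provided the ratio, fitted upward versus DMSO.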

[2] = biological target: Cellular tumor antigen p53 (Homo sapiens) (UniProt P04637); assay: TOX21_p53_BLA_p3_ratio: Tox21 HCT-116 p53 Agonism Beta-lactamase Assay, Ratio, Phase 3 (AID 2283596)
Summary of the method: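 HCT116 p53-bla cells (4000/well) given compound in DMSO (217-fold dilution) after 5 h, incubated 16 h at 37C. CCF4-AM substrate 2 h at room temperature; 460/530 nm emission ratio, gain fitted against DMSO.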

[3] = TOX21_p53_BLA_p4_viability: Viability Assessment in the Tox21 HCT-116 p53 Agonism Beta-lactamase Assay, Phase 4 (AID 2283597);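 further: hits lower the luminescence signal meaning cytotoxicity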
Summary of the method: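 We seeded HCT116 p53 reporter cells at 4000/well and waited 5 h. We then added compounds in DMSO at a 217-fold dilution and incubated for 16 h. Viability was read as CellTiter-Glo luminescence after 30 min at RT.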

[4] = biological target: Cellular tumor antigen p53 (Homo sapiens) (UniProt P04637); assay: TOX21_p53_BLA_p5_ratio: Tox21 HCT-116 p53 Agonism Beta-lactamase Assay, Ratio, Phase 5 (AID 2283599)
Summary of the method: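 Beta-lactamase reporter ratio (blue 460 nm over green 530 nm, 405 nm excitation) after 2 h CCF4-AM loading, in HCT-116 cells exposed 16 h at 37 C to compounds pinned at 217-fold dilution. Increases relative to DMSO baseline scored.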

[5] = TOX21_p53_BLA_p5_viability: Viability Assessment in the Tox21 HCT-116 p53 Agonism Beta-lactamase Assay, Phase 5 (AID 2283600)
Summary of the method: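 Compounds, pinned from DMSO at 217-fold dilution, were left on the cells for 16 h. The viability endpoint was ATP content measured by CellTiter-Glo luminescence, where falling signal reflects cytotoxicity.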

[6] = biological target: Cellular tumor antigen p53 (Homo sapiens) (UniProt P04637); assay: TOX21_p53_BLA_p4_ratio: Tox21 HCT-116 p53 Agonism Beta-lactamase Assay, Ratio, Phase 4 (AID 2283601)
Summary of the method: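 Signal is the blue/green (460nm/530nm) ratio of cleaved versus uncleaved CCF4-AM substrate, read after 2 h substrate loading. Cells were HCT116 carrying the p53-responsive beta-lactamase reporter, dosed 16 h at 37C, 5% CO2; CellTiter-Glo measured in parallel.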

[7] = ACEA_ER_AUC_viability: ACEA Biosciences xCELLigence Real-Time Cell Analysis on Estrogen Receptor Agonism for Viability (AID 2283782);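 further: continuous compound exposure with impedance area under curve over 80 h; hit means loss of impedance signal meaning reduced cell growth or viability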
Summary of the method: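 T-47D; phenol red-free RPMI1640 + 10% CS-FBS; 8 conc., 1:4 serial, max 100 uM final, ≤0.5% DMSO; n = 2; continuous exposure; impedance monitored to 80 h post-dose; AUC vs DMSO.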

[8] = CCTE_Harrill_HTTr_Viability_MCF7: CCTE's 6-hour Cell Viability Assessment for the High-Throughput Transcriptomics (HTTr) Platform, in MCF-7 cells cultured in DMEM + 10% fetal bovine serum, Harrill Lab (AID 2284010; active means hit-call score of the fitted dose curve at least 0.9, where 1 is the maximum; inactive means score below 0.9)
Summary of the method: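 Membrane integrity was scored by high-content imaging of propidium iodide dye exclusion after a 6 h exposure across an eight-point dilution series. Data were fitted bidirectionally relative to DMSO as negative control and baseline.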

[9] = CCTE_Harrill_HTTr_Apoptosis_MCF7: CCTE's 6-hour Apoptosis Assessment for the High-Throughput Transcriptomics (HTTr) Platform, in MCF-7 cells cultured in DMEM + 10% fetal bovine serum, Harrill Lab (AID 2284011; active means hit-call score of the fitted dose curve at least 0.9, where 1 is the maximum; inactive means score below 0.9)
Summary of the method: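 Read-out: CellEvent Caspase 3/7 Green signal by high content imaging, gain-of-signal indicating apoptosis. MCF-7 cells, DMEM + 10% FBS, eight-point dilution series, 6 h exposure. Curves fitted bidirectionally relative to DMSO negative control.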

[10] = CCTE_Harrill_HTTr_CellCount_MCF7: CCTE's Cell Proliferation Assessment for the High-Throughput Transcriptomics (HTTr) Platform, Harrill Lab (AID 2284012);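 further: cells exposed to compound for six hours; intended direction is loss of nuclei count meaning fewer cells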
Summary of the method: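 MCF-7 cells were exposed for 6 h to an eight-point dilution series; Hoechst-labeled nuclei were counted by high content imaging. Curves were fitted bidirectionally against DMSO as negative control and baseline, with signal loss indicating reduced cell count.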

Measured: AC50

Chain of Cellular tumor antigen p53 (Homo sapiens) (P04637 whole entry, looked up): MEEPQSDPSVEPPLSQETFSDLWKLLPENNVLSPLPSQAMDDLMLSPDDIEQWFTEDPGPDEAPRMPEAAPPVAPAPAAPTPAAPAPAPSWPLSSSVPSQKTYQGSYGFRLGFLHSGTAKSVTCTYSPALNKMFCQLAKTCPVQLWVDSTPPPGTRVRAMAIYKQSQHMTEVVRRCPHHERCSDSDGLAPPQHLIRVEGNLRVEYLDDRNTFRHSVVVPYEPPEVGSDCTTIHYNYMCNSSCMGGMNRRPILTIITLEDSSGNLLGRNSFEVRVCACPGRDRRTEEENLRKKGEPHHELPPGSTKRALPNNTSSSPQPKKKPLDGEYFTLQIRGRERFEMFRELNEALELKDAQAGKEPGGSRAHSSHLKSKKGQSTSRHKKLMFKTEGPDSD

CN1CCC[C@@H]1CCO[C@](C)(c1ccccc1)c1ccc(Cl)cc1
inactive: [1] | [2] | [3] | [4] | [5] | [6]

CC1(C)OC(=O)NC1=O
inactive: [1] | [2] | [3] | [4] | [5] | [6]

C=CCOC(=O)CCCCCCCC
inactive: [1] | [2] | [3] | [4] | [5] | [6]

CCN(CC)C(=O)[C@]1(c2ccccc2)C[C@@H]1CN
inactive: [1] | [2] | [3] | [4] | [5] | [6]

O=C(Nc1cccc(C2=NCCN2)c1)Nc1cccc(C2=NCCN2)c1
inactive: [1] | [2] | [3] | [4] | [6]

O=C(CCN1CCC(c2ccccc2)C1)c1ccc2c(c1)OCCO2 (stereo unspecified)
inactive: [1] | [2] | [3] | [6]
active: [4] 41.1 µM

Cc1c[nH]c2ccccc12
inactive: [1] | [2] | [3] | [4] | [5] | [6]

C1CSCCS1
inactive: [1] | [2] | [3] | [4] | [5]

COc1ccc(/C=C/C(=O)O)cc1
inactive: [1] | [2] | [3] | [4] | [5] | [6]

CC(Cc1cccc(C(F)(F)F)c1)NCCOC(=O)c1ccccc1 (stereo unspecified)
inactive: [1] | [2] | [3] | [4] | [5] | [6]

O=c1c(O)c(O)c1=O
inactive: [1] | [2] | [3] | [4] | [5] | [6]

C[N+]1(C)[C@@H]2CC(OC(=O)[C@H](CO)c3ccccc3)C[C@H]1[C@@H]1O[C@@H]12 (stereo partly specified)
inactive: [1] | [2] | [3] | [4] | [5] | [6]

CCCCCC(C)N (stereo unspecified)
inactive: [1] | [2] | [3] | [4] | [5] | [6]

O=C(O)CCc1ccccc1
inactive: all assays above

O=C1NC(=O)c2cc([N+](=O)[O-])ccc21
inactive: [1] | [2] | [3] | [4] | [5] | [6]

C1=CCC2CC=CC2C1 (stereo unspecified)
inactive: [1] | [2] | [3] | [4] | [5]

CCCCCCCC/C=C\CCCCCCCC(N)=O
inactive: [1] | [2] | [3] | [4] | [6]

O=C(CN1CCNCC1)NC1CCCCC1
inactive: [1] | [2] | [3] | [4] | [5] | [6]

CCN(CC)CCNC(=O)COc1ccc(OC)cc1
inactive: [1] | [2] | [3] | [4] | [5] | [6]

ClC(Cl)Cl
inactive: [1] | [2] | [3] | [4] | [5] | [6]

Cc1ccc(O)c(N)c1
inactive: [1] | [2] | [3] | [4] | [5] | [6]

CCCCOC(=O)CCS
inactive: [1] | [2] | [3] | [4] | [5] | [6]

CC(C)OC(=O)C(C(=O)OC(C)C)=C1SC=CS1
inactive: [1] | [2] | [3] | [4] | [5] | [6]

Nc1cccc([N+](=O)[O-])c1
inactive: [1] | [2] | [3] | [4] | [5]

Cc1ncsc1CCO
inactive: [1] | [2] | [3] | [4] | [5]

COC(=O)c1cccc(Cl)c1
inactive: [1] | [2] | [3] | [5] | [6]

OCCOc1ccc(OCCO)cc1
inactive: [1] | [2] | [3] | [5] | [6]

COc1ccc(C2(C#N)CCC(C(=O)O)CC2)cc1OC1CCCC1 (stereo unspecified)
inactive: [1] | [2] | [3] | [5]

CN(C)CCC=C1c2ccccc2C=Cc2ccccc21
inactive: [1] | [2] | [3] | [4] | [6]

CO[C@H]1[C@@H](O)[C@H](N)[C@@H](O[C@H]2O[C@H]([C@H](C)N)CC[C@H]2N)[C@H](O)[C@@H]1N(C)C(=O)CN
inactive: [1] | [2] | [3] | [5] | [6]
